S2 tox: reduces viability in counter-screen for ATXN expression inhibitors. 400,000 tested, 0.49% active. Potency, µM (titrated, usually from 56.7 µM), usual class: cytotoxic. AID 651635. S2 cells (HEK-293 line with an ATXN2-luciferase reporter) viability, CellTiter-Fluor protease fluorescence, 24 h; further: nearly all actives have a fitted effect of over 40% in size
D3 ag: D3 dopamine receptor (human) agonism; P35462; D3R DiscoveRx beta-arrestin cells, luminescence, 90 min; max activation, %; 410,000 tested, 0.58% active; AID 652048; in the data active means max activation above about 30%
Target sequence (P35462 whole entry, looked up): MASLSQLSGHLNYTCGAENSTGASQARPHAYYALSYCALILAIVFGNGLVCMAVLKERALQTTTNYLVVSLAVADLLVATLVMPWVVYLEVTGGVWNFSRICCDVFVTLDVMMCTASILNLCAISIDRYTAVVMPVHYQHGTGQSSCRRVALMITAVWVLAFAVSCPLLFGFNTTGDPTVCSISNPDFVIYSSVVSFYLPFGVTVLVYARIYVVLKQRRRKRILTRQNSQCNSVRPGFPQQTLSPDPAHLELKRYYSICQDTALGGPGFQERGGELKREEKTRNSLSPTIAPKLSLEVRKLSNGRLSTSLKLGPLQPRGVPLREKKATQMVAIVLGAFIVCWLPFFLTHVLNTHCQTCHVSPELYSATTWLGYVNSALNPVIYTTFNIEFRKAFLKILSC
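Agonist mode: compounds and dopamine controls were applied to plated cells for 90 min at 37 degrees C after an overnight attachment at 1500 cells/well. Luminescent read-out followed 30 - 60 minutes at room temperature with DiscoveRx detection reagent.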
ATXN2 expr inh: inhibitors of ATXN2 expression | 360,000 tested, 0.72% active | AID 1745845 | Potency, µM (doses to about 57 µM), actives largely listed as inhibitors | HEK-293 ATXN2-luciferase reporter, luminescence, 24 h; further: nearly all actives have a fitted effect of over 55% in size
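qHTS (up to 57 uM final) was run with 24 h compound exposure of reporter cells at 37 °C. Each well was multiplexed: SteadyGlo luminescence measured ATXN2-luciferase expression after a fluorogenic Gly-Phe-AFC viability readout (25 uM final).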
HepG2 tox-1: kills HepG2 cells in TGF-b inhibitor counter-screen. HepG2 CAGA-GFP viability, ATP luminescence, 18 h. Potency, µM (highest dose often 46.1 µM), actives largely listed as cytotoxic. 410,000 tested, 0.76% active. AID 588856
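CellTiter-Glo luminescence gave cytotoxicity after 18 hours at 37 degrees C. The cells were HepG2 CAGA-GFP in 1% FBS DMEM, stimulated with 500 pg/mL TGF-beta after compound addition. %Activity was normalised to no-cell wells (complete cell-killing) and DMSO (no toxicity), and curves were fitted and classified.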
TGFb SMAD3 inh: blocks TGF-b signaling. 410,000 tested, 1.2% active. Potency, µM (titrated, usually from 46.1 µM), usual class: inhibitors. AID 588855. HepG2 CAGA-GFP TGF-b/SMAD3 reporter, GFP fluorescence, 18 h; TGF-beta stimulated, 500 pg/mL final; further: nearly all actives have a fitted effect of over 65% in size
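Smad-responsive CAGA-GFP expression was quantified in HEPG2 cells exposed to compounds and 500 pg/mL final TGF-beta for 18 h at 37 degrees C; unstimulated wells defined full inhibition.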
D3 antag: antagonists of human D3 dopamine receptor; P35462; D3R cells, DiscoveRx beta-arrestin luminescence, antagonist mode; stronger effect = lower value; max response, negative = inhibition, %; 360,000 tested, 2.5% active; AID 652054; in the data active means max response below about -50%; inconclusive means no clear call, values can overlap the other calls
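Cells plated overnight at 1500 cells/well, then exposed to library compounds with dopamine controls for 90 minutes at 37 degrees C. DiscoveRx reagent added for 30–60 minutes at room temperature; luminescence read, quantitative HTS format.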
TGFb confirm: confirmation of TGF-b signaling inhibitors in HepG2 reporter cells | 1,600 tested, 63% active | shares compounds with TGFb SMAD3 inh | HepG2 CAGA-GFP TGF-b reporter, GFP fluorescence, 18 h; cells stimulated with TGF-beta, 500 pg/mL | AID 720534 | Potency, µM (highest dose often 46.1 µM), most hits filed as inhibitors; further: nearly all actives have a fitted effect of over 65% in size
HepG2 tox-2: counter-screen for TGF-b inhibitors: cytotoxicity in HepG2 cells | shares compounds with TGFb SMAD3 inh | 1,600 tested, 27% active | AID 720535 | Potency, µM (highest dose often 46.1 µM), actives largely listed as inhibitors | HepG2 CAGA-GFP viability, ATP luminescence, 18 h; cells stimulated with TGF-beta, 500 pg/mL; further: nearly all actives have a fitted effect of over 70% in size
CCL64 TGFb inh: blocks TGF-b signaling in CCL64 reporter cells. Potency, µM (highest dose often 46.1 µM), hits mostly inhibitors. 1,600 tested, 41% active. shares compounds with TGFb SMAD3 inh. CCL64 CAGA-GFP reporter, TGF-b stimulated, GFP fluorescence, 18 h; further: nearly all actives have a fitted effect of over 65% in size
TGFb COP inh: TGF-b inhibition validated with COP promoter. 1,600 tested, 3% active. HepG2 COP-GFP TGF-b reporter, GFP fluorescence, 18 h; cells stimulated by added recombinant TGF-beta. AID 720537. Potency, µM (series often up to 46.1 µM), actives largely listed as inhibitors. shares compounds with TGFb SMAD3 inh; further: nearly all actives have a fitted effect of over 70% in size
Each line names hits and unclear results; the compound was inactive in the other large screens (follow-up assays come after a bar, where shown). In the library only some 4.7% were active in any assay of this set; here they are far more common. Unless noted, the call rests on the fitted dose curve; in most records, active means well fitted curve in the direction sought with a large enough effect; inconclusive means small, poorly fitted or top-dose-only effect, or another doubt; inactive means no such curve, though single readings can be large; an effect the other way counts as inactive or inconclusive.

CC(=O)c1ccc(NC(=O)Nc2sc3nc4n(c(=O)c3c2C)CCC(C)CC4)cc1 (centres undefined)	none (no result: D3 antag)
C[C@H](CCC(=O)O)[C@H]1CC[C@H]2[C@@H]3CC[C@@H]4C[C@H](O)CC[C@]4(C)[C@H]3C[C@H](O)[C@]12C	none
CCOc1ccc(NC(=O)c2c(NC(=O)c3ccco3)sc3c2CCC(C(C)(C)C)C3)cc1 (centres undefined)	none (no result: D3 antag)
Nc1ccccc1C(=O)NC(=O)Nc1ccc(Oc2ncc(Br)cn2)c(Cl)c1	S2 tox inconclusive, TGFb SMAD3 inh inconclusive | TGFb confirm inconclusive | HepG2 tox-2 inactive | CCL64 TGFb inh 5.8µM | TGFb COP inh inactive
COC(=O)[C@@]12C[C@@H](CC(=O)NCC3CCCCC3)C(=O)N(Cc3ccccc3)C1=CCC(C)(C)C2	none (no result: S2 tox, ATXN2 expr inh, HepG2 tox-1, TGFb SMAD3 inh)
CC(OC(=O)Cc1ccc(F)cc1)C(=O)NCc1ccc2c(c1)OCO2 (centres undefined)	TGFb SMAD3 inh inconclusive | TGFb confirm inactive | HepG2 tox-2 inactive | CCL64 TGFb inh inactive | TGFb COP inh inactive
CC(=O)Nc1ccc(N=Cc2c(O)c(C(=O)Nc3ccccc3)cc3ccccc23)cc1	TGFb SMAD3 inh 7.08µM (no result: ATXN2 expr inh) | TGFb confirm inactive | HepG2 tox-2 11.6µM | CCL64 TGFb inh 4.61µM | TGFb COP inh inactive
C[C@@H]1CN([C@H](C)CO)C(=O)c2cc(NC(=O)Cc3ccccc3)ccc2O[C@H]1CN(C)Cc1ccc(Oc2ccccc2)cc1	S2 tox inconclusive, ATXN2 expr inh inconclusive, TGFb SMAD3 inh 11.2µM | TGFb confirm inconclusive | HepG2 tox-2 inconclusive | CCL64 TGFb inh 16.4µM | TGFb COP inh inactive
O=C(Nc1cccc(-n2cnnn2)c1)c1cc(Cl)ccc1Cl	TGFb SMAD3 inh 16µM | TGFb confirm inconclusive | HepG2 tox-2 inconclusive | CCL64 TGFb inh inactive | TGFb COP inh inactive
Cc1ccc(S(=O)(=O)Nc2cccc3c2O[C@H](CN(C)Cc2ccc(-c4ccccc4)cc2)[C@@H](C)CN([C@H](C)CO)C3=O)cc1	S2 tox inconclusive, TGFb SMAD3 inh 10µM | TGFb confirm 16.4µM | HepG2 tox-2 inactive | CCL64 TGFb inh inconclusive | TGFb COP inh inactive
c1ccc2sc(C3CCN(Cc4nnnn4Cc4ccc5c(c4)OCO5)CC3)nc2c1	TGFb SMAD3 inh 14µM | TGFb confirm inconclusive | HepG2 tox-2 inactive | CCL64 TGFb inh inactive | TGFb COP inh inactive
CCOC(=O)c1sc(=S)n(-c2ccccc2)c1SC	TGFb SMAD3 inh inconclusive
CCc1cccc(NC(=O)COC(=O)c2ccccc2OCc2ccccc2Br)c1	TGFb SMAD3 inh inconclusive (no result: S2 tox, D3 ag, ATXN2 expr inh, D3 antag)
Cc1cc(C)c2c(n1)sc1c(O)cc(=O)[nH]c12	none
Cc1cc(Cl)n2c(nc3cc(F)c(F)cc32)c1C#N	S2 tox inconclusive, ATXN2 expr inh inconclusive, TGFb SMAD3 inh 6.3µM, D3 antag inconclusive | TGFb confirm 1.3µM | HepG2 tox-2 5.8µM | CCL64 TGFb inh 1.3µM | TGFb COP inh 18µM
COc1ccc(C2c3c(ncn(Cc4ccco4)c3=N)Oc3ccc4ccccc4c32)cc1 (centres undefined)	S2 tox inconclusive
CC(C)(C)C(=O)/C(=C/c1ccc(Cl)cc1)n1cncn1	S2 tox 10µM, TGFb SMAD3 inh 10µM (no result: ATXN2 expr inh) | TGFb confirm 21µM | HepG2 tox-2 inconclusive | CCL64 TGFb inh inconclusive | TGFb COP inh inactive

Source: PubChem (National Center for Advancing Translational Sciences (NCATS))
